A selection: hits, their analogues and other compounds. The true share with any hit is near 4.7%.
GDH-TPI counter-1: inhibits GDH-TPI coupling enzymes, artifact for Mtb FBA screen; GDH-TPI coupled enzyme counterscreen, NADH absorbance; inhibition, % at 4.8 µM; hit rate 1.2% among 360,000
DUSP3 inh: DUSP3 (human) phosphatase inhibition | P51452 | recombinant VHR phosphatase, pNPP absorbance | inhibition, % at 13.3 µM | hit rate 0.52% among 290,000 | AID 1654; in the data active = inhibition above about 50%
SARS 3CLpro inh: SARS-CoV 3CLpro protease inhibition. P0C6X7. recombinant SARS-CoV 3CLpro, quenched FRET peptide cleavage. inhibition, % at 6 µM. hit rate 0.14% among 290,000. AID 1706; in the data active = inhibition above about 12%
CCHF vOTU inh: CCHFV vOTU protease inhibition; Pep-AMC fluorescence; inhibition, % at 11.5 µM; hit rate 0.55% among 370,000; AID 651958
RecA splice inh: inhibitors of M. tuberculosis RecA intein splicing | inhibition, % (test concentration not listed) | cell-free RecA intein splicing, fluorescence | P9WHJ3 | hit rate 0.75% among 290,000 | AID 2221; in the data active = inhibition above about 30%
Target sequence (P9WHJ3 whole entry, looked up, canonical isoform): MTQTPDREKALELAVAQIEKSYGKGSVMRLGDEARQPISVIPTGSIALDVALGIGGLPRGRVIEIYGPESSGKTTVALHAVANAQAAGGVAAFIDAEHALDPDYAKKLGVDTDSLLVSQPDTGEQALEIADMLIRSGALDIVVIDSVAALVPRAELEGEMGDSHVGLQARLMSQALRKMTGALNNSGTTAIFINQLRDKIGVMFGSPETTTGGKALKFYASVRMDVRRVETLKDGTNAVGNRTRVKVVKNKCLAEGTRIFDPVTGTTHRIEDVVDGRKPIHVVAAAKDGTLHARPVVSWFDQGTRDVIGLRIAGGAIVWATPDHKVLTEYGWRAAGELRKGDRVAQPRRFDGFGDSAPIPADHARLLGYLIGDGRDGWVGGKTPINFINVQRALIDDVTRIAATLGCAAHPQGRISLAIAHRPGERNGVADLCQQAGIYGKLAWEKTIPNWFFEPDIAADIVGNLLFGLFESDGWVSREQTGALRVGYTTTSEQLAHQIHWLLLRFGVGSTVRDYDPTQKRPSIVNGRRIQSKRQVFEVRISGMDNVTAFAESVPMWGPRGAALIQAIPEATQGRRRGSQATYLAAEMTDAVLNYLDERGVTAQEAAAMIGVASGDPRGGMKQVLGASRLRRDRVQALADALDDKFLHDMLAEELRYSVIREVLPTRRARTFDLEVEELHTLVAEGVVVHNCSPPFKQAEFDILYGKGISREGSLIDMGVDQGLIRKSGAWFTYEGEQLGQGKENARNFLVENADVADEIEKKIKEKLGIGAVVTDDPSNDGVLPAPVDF
Mtb FBA inh: inhibitors of M. tuberculosis fructose-bisphosphate aldolase | P9WQA3 | purified M. tuberculosis FBA, fluorescence read-out | inhibition, % at 1 µM | hit rate 2.3% among 360,000; in the data active = inhibition above about 27%
Mtb FBA inh conf: Mtb FBA inhibition, confirmed; shares compounds with Mtb FBA inh; purified M. tuberculosis FBA, fluorescence read-out; inhibition, % at 1 µM; hit rate 78% among 5,600; AID 651616; in the data active = inhibition above about 27%
GDH-TPI counter-2: counter-screen for M. tuberculosis FBA inhibitors: GDH-TPI coupled enzyme inhibition; shares compounds with Mtb FBA inh; GDH-TPI coupled enzyme counterscreen, fluorescence; inhibition, % at 1 µM; hit rate 81% among 5,600; in the data active = inhibition above about 10%
A number is an active result; n = inactive; x = no result shown; + = active, no number. Rule as the data show it, unless noted: active = inhibition above about 30%; inactive = the rest.

SMILES	GDH-TPI counter-1	DUSP3 inh	SARS 3CLpro inh	CCHF vOTU inh	RecA splice inh	Mtb FBA inh	Mtb FBA inh conf	GDH-TPI counter-2
CN1CCN(c2ccc(CNC(=O)c3ccc(-c4cnn(C)c4)c4ccoc34)cc2)CC1	n	x	x	n	x	n	x	x
COC(=O)C1=C(O)/C(=C\c2ccc(OCC(=O)Nc3ccccc3)cc2)N=C1C	n	n	n	n	n	n	x	x
COC(=O)c1c(C)[nH]c(C(=O)C(C)OC(=O)C2CC(=O)N(c3ccc(C)cc3)C2)c1C (configuration not stated)	n	x	x	n	x	n	x	x
Cc1cccn2c(=O)c3cc(C(=O)NCCCOC(C)C)sc3nc12	n	n	n	n	n	103	n	n
Cc1ccc(C(C)C)cc1-n1nnc(-c2cccc(Cc3ccc4ccccc4c3)c2)c1C(C)O (configuration not stated)	n	x	x	n	x	n	x	x
CN1CCC(=O)N([C@H](CSc2ccc(Br)cc2)c2ccccc2)CC1	n	n	x	n	n	n	x	x
COc1ccc(C(=O)N/N=C/c2ccc3cccc(OCc4ccccc4)c3n2)cc1	n	n	n	n	n	63	n	15
Cc1cc2c(c(=O)n1CC1CCCO1)C(c1ccco1)C(C#N)=C(N)O2 (configuration not stated)	n	n	n	n	n	31.6	40.8	37.9
Cc1cc(C)nc(NC(=O)Cc2cccs2)n1	n	n	n	n	x	31.6	112.8	86.9
CSCc1cc(C(=O)NC2CC2)c(N)s1	x	x	x	n	x	x	x	x
Cc1ccc(-c2cc(-c3ccccc3)cc(-c3ccccc3)[n+]2-c2ccc(C(=O)O)cc2)cc1	n	x	x	n	n	29	49	46
Cc1noc(C)c1C(=O)OC(C)C(=O)c1ccc(C(C)(C)C)cc1 (configuration not stated)	n	x	x	n	x	n	x	x
CC1(C)Cc2c(cnn2-c2ccccc2)-c2c1c1ccccc1n2CC(O)CBr (configuration not stated)	n	n	n	n	n	31	163	107
O=C(CCC(=O)NNC(=O)c1ccc(Cl)cc1Cl)NCc1ccccc1	n	x	x	n	x	n	x	x
[N-]=[N+]=NCc1cn2cccnc2n1	n	n	n	n	n	63	79	63
COC(=O)c1oc2ccc(OC)cc2c1N	n	n	n	n	n	29	+	166
COC(=O)c1ccc2nc(-c3ccc(OC)c(OC)c3)c(Cc3ccsc3)n2c1	x	x	x	n	x	n	x	x
COC(=O)C1CN(C2CC2)CCS(=O)(=O)N1Cc1cn(Cc2ccc(F)cc2)nn1 (configuration not stated)	x	x	x	n	x	x	x	x
CCCn1nc2cc(C(=O)NCC34CC5CC(CC(C5)C3)C4)ccc2c1OCC	n	n	n	n	n	28.7	n	n
Cc1cccn2c(=O)c(C=Nc3ccc(Cl)cc3)c(NCCO)nc12	n	n	n	n	n	31	66	45
ON=C(CCc1ccccc1)c1ccccc1	n	x	x	n	x	n	x	x
COc1ccc2oc(=N)c(C(=O)NCc3ccccc3)cc2c1	n	n	n	n	n	n	x	x
CN(C)/C=N/c1nc2nccc(-c3ccc(F)cc3)n2n1	n	n	n	n	n	87.7	62.5	56.0
CN(CCNC(=O)c1cc2c(=O)n(C)c3ccccc3c2n1C)Cc1ccccc1	n	n	n	n	n	n	x	x
c1csc(CNc2nc(NCC3CCCCC3)c3sccc3n2)c1	n	x	x	n	x	n	x	x
COc1ccc(CN2C(=O)C(CC(=O)NC3CCCCC3)CC(C(=O)N(C(C)C)C(C)C)=C2C)cc1 (configuration not stated)	n	x	x	n	x	n	x	x
CN1C(=O)c2ccc(NC(=O)c3cccc(N4C(=O)CCC4=O)c3)cc2C1=O	n	n	n	n	n	28	81	93
Cc1ccc2c(c1)C1CS(=O)(=O)N(Cc3ccccc3)C(=O)N1C2 (configuration not stated)	x	x	x	n	x	x	x	x
Cc1cc(=O)oc2cc(OC(C)C(=O)O)c(Cl)cc12 (configuration not stated)	n	n	n	n	n	32	n	n
COc1ccc(S(=O)(=O)Nc2ccc3c(c2)C(=O)N([C@H](C)CO)C[C@H](C)[C@@H](CN(C)C(=O)Nc2ccc(C(F)(F)F)cc2)O3)cc1	n	x	x	n	x	n	x	x

Compound activity from PubChem.
